Only a selection was taken, and hits are over-represented in it overall.
Dicer processing: inhibitors of Dicer pre-microRNA processing, primary screen, biochemical, cat-ELCCA, chemiluminescence; z-score at 25 µM; AID 1347074, 2019; cat-ELCCA pre-miR-21 Dicer processing; active compounds read high; 47,000 compounds, 6% hits; in the data active = z-score above about 3, passing the limit was not always enough;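 note: higher signal means more uncleaved substrate so more Dicer inhibition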
Target sequence (Q9UPY3 whole entry, looked up): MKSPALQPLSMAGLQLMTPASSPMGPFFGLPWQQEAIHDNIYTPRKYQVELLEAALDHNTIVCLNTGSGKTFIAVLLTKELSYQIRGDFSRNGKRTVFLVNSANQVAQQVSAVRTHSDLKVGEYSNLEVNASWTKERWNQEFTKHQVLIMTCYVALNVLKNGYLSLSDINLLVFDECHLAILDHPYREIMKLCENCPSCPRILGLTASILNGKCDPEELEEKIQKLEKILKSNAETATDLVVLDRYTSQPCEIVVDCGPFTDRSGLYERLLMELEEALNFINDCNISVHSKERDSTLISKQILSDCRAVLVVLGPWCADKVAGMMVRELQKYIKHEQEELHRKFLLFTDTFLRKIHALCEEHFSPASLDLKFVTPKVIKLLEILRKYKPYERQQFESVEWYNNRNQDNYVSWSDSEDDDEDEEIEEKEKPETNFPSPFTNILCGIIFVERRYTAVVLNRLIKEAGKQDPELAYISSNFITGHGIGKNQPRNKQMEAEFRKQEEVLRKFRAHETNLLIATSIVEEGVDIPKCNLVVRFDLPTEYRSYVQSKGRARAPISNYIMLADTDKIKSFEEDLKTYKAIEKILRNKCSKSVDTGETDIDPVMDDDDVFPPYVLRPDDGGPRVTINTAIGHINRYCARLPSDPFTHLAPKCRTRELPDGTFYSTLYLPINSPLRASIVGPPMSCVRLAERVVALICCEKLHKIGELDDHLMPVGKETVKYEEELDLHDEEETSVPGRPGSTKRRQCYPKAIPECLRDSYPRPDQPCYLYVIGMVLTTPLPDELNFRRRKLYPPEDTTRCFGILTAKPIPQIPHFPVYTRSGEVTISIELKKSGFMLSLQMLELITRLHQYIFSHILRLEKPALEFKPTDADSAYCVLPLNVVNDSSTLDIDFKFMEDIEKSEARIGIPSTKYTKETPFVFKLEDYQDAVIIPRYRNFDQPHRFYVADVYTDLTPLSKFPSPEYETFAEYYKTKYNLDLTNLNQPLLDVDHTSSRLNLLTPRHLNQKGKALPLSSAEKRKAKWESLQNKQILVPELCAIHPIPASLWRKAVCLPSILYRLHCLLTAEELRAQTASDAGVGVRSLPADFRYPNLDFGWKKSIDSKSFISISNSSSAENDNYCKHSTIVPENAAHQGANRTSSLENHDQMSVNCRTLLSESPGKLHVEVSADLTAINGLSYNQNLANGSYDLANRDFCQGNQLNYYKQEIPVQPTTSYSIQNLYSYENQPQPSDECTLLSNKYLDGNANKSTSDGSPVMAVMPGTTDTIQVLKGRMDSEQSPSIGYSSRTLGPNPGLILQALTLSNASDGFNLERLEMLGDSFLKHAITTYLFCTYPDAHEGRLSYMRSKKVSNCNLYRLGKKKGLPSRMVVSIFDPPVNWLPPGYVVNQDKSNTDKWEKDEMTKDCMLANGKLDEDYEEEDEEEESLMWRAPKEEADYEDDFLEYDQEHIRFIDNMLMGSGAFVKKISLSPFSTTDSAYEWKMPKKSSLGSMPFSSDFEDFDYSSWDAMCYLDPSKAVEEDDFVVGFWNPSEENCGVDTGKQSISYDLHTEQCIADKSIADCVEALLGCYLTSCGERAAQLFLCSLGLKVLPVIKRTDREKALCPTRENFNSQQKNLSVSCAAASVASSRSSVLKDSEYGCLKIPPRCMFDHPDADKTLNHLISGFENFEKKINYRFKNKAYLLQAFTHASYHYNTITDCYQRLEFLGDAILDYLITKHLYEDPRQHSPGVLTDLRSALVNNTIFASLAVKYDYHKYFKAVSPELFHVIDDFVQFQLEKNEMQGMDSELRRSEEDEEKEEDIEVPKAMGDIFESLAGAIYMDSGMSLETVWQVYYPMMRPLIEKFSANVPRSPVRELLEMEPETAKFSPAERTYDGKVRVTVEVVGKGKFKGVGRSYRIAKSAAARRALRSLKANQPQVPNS
Large screens that a line does not name were inactive.

Cc1c(Cl)cccc1NC(=S)NNC(=O)CC#N	none
COC(=O)CCC1CCC(CCC(=O)OC)C1=O (configuration not stated)	none
Cc1onc(-c2ccccc2Cl)c1C(=O)NNc1cccc(C(F)(F)F)n1	none
CCN(CC(O)Cn1c2ccccc2c2ccccc21)S(=O)(=O)c1ccc(C)cc1 (configuration not stated)	none
O=C(O)COCC(=O)N1CCC(n2cccc2)CC1	none
COC(=O)C1=C(C)Nc2nc3ccccc3n2C1c1ccccc1Cl (configuration not stated)	none
O=C(Nc1ccc2oc(-c3ccccc3F)nc2c1)c1ccc([N+](=O)[O-])o1	none
Nc1nc2nccc(-c3ccccc3)n2n1	none
COc1ccc(C2c3c(n(C)c(=O)n(C)c3=O)N=C3c4ccccc4C(=O)C32)cc1 (configuration not stated)	none
c1ccc2[nH]c(CCCc3nc4ccccc4s3)nc2c1	none
Clc1ccc(-c2nnc3ccc4ccccc4n23)cc1	none
COc1ccc(C2C(C(=O)c3cc4ccccc4o3)=C(O)C(=O)N2CCN(C)C)cc1 (configuration not stated)	none
CCOC(=O)/C(C#N)=C/NN(C)c1ccc(C(F)(F)F)cc1[N+](=O)[O-]	none
CN(C)c1ccc(/C=C/C2=Nc3ccccc3C2(C)C)cc1	none
CCS(=O)(=O)c1nc2ccccc2n1CCOc1ccc(Cl)cc1	none
Cc1cc(C)n2c(SC3CCCCC3NS(=O)(=O)c3ccc(Cl)cc3)nnc2n1 (configuration not stated)	Dicer processing 3.56
CCCCCOC(=O)C1=C(C)NC2=C(C(=O)CCC2)C1c1cc(Cl)c(O)c(OC)c1 (configuration not stated)	none
O=C(CSc1nnc2ccccn12)Nc1ccc(Cl)cc1	none
Cc1n[nH]c(=O)nc1NCCCN(C)C	none
Oc1ccc2ccccc2c1N=Nc1cccc(Cl)c1	none
O=C(NNC(=O)c1ccc(Oc2ccc(C3SCCS3)cc2)o1)c1cccc(Cl)c1	none
CCSCCOC(=O)C1=C(C)NC2=C(C(=O)CC(c3cccs3)C2)C1c1ccc2c(c1)OCO2 (configuration not stated)	none
CCOC(=O)COc1nc(C)cc(C)c1C#N	none
NC(Cc1c[nH]c2ccc(Br)cc12)C(=O)O (configuration not stated)	none
S=c1[nH]nc(Nc2ccc(Br)cc2Cl)s1	none
O=c1c2c(n3nnnc3n1Cc1ccccc1)-c1ccccc1CC21CCCCC1	Dicer processing 3.21
N#Cc1nc(COc2ccc(F)cc2)oc1NCc1cccnc1	none
Cc1cc(F)ccc1S(=O)(=O)Nc1ccc2oc(C)c(C(=O)OC(C)C)c2c1	none
CCOc1nc(-c2ccc(C)cc2)ccc1-c1noc(-c2ccco2)n1	none
CCOC(=O)CSc1nc2c(c(=O)[nH]1)C1(CCCCC1)Cc1ccccc1-2	none
O=C1CSC(=O)N1c1ccc(Cl)cc1	none
CCOC(=O)C(NC(C)=O)(Nc1ccc(C)cc1C)C(F)(F)F (configuration not stated)	none
NNC(=O)c1cc2cc(OCc3ccccc3)ccc2[nH]1	none
COc1ccccc1N=C1SCC(=O)N1Cc1ccco1	Dicer processing 4
C(=N\Nc1c2c(nc3ncnn13)CCC2)/c1cccs1	none
FC(F)(F)c1c2c(nc3cc(-c4cccs4)nn13)-c1ccccc1C2	none
Cn1c(=O)n(CC(=O)O)c2ccccc21	Dicer processing 3.57
CCOc1ccc2c(c1)C(C)=CC(C)(C)N2C(=O)Nc1ccc(F)cc1	none
Cc1cc(NC(=O)C(=O)c2ccc(CN3C(=O)c4ccccc4C3=O)o2)on1	none
CS(=O)(=O)Nc1nc2n(n1)C(c1ccc(F)cc1)C=C(c1ccc(Cl)cc1)N2 (configuration not stated)	none
CCOC(=O)[C@@H](N)Cc1ccccc1	none
CC1CCN(CC(C)OC(=O)C2COc3ccccc3O2)CC1 (configuration not stated)	none
CCOC(=O)NC(=S)Nc1ccc(F)cc1	Dicer processing 6.7
CS(=O)(=O)Nc1ccc(S(=O)(=O)Nc2ncccn2)cc1	none
COc1ccc(C(=O)OCC(=O)c2ccc(Br)cc2)cc1OC	none
Cc1ccc(NC(=S)NC(C)(C)C)c(C)c1	none
COCCCn1c2c(c(=O)[nH]c1=O)C(c1ccc(Cl)cc1)C1=C(N2)c2ccccc2C1=O (configuration not stated)	none
Cc1oc2cc(O)ccc2c(=O)c1Oc1ccccc1Br	Dicer processing 3.5
O=C(C1COc2ccccc2O1)N1CCCC1 (configuration not stated)	none
O=S(=O)(c1cc(Br)c(Br)s1)N1CCCC1	Dicer processing 3.14
O=C(NCCCn1ccnc1)c1ccc2c(c1)OCO2	none
CC1=NC(=O)CN1c1ccc(N)cc1	Dicer processing 4
CCN(CC)CCn1c(NCc2ccccc2O)nc2ccccc21	Dicer processing 6.1
COc1ccc(-c2cc(C(F)(F)F)nc(SCCC(=O)N3CCCC3)n2)cc1	Dicer processing 3.3
Cn1cc(/C(N)=N/O)c(=O)n(Cc2ccccc2)c1=O	Dicer processing 7.02
COc1ccc2c(=O)cc(-c3cc(Br)cc4c3OCOC4)oc2c1	none
O=C(C1=NNCC1c1ccccc1)c1ccc2ccccc2c1 (configuration not stated)	Dicer processing 4.3
OCCn1c(SCCOc2ccc(Cl)cc2)nc2ccccc21	none
Cc1n[nH]c(=O)nc1NCC1CCCO1 (configuration not stated)	Dicer processing 5.76
CCCc1nn2c(=O)c(NC(=O)c3ccc(C(C)(C)C)cc3)cnc2s1	none
CC(C)(C)c1cc2nc(C(F)(F)F)cc(NNC(=O)c3ccc(Cl)cc3)n2n1	Dicer processing 5.22
CCCCc1ccc(NCc2nc(-c3ccc(C)cc3)no2)cc1	none
COc1ccc([N+](=O)[O-])c(OC)c1C(=O)Nc1ccccc1C(=O)NCC1CC1	none
Cc1ccc(S(=O)(=O)Nc2ccc3ccccc3n2)cc1	none
CN1CCN(C(=O)CN(c2ccccc2)S(=O)(=O)N(C)C)CC1	none
CCOc1cc(C2C(C#N)=C(N)Oc3c2ccc2ccccc32)ccc1O (configuration not stated)	Dicer processing 7.2
NCCNc1ncnc2scc(-c3ccccc3)c12	none
COc1cc2c(cc1OC)C1(C)N(CC2)C(C(=O)c2ccccc2)=NN1c1ccccc1 (configuration not stated)	none
CCc1ccccc1N1CC(O)=C(c2nc3ccccc3c(=O)[nH]2)C1=N	Dicer processing 4.88
CCOC(=O)CSc1nc(-c2ccccc2)cn1-c1ccccc1	none
O=c1oc(-c2cccc(C(F)(F)F)c2)nc2cccc(F)c12	none
COc1ccc(N(CC(O)Cn2c3ccccc3c3ccccc32)S(C)(=O)=O)cc1 (configuration not stated)	none
O=C(O)[C@H]1CCCC[C@H]1C(=O)NCCC1=CCCCC1	none
O=C(Nc1nnc(-c2ccc(F)cc2)s1)c1ccc(F)cc1	none
